A number with no mark means an inactive call. Inconclusive results are not listed. Calls of active or inactive are those of the source. Unless noted, calls follow the shape of the dose curve; as a rule, active = well fitted curve in either direction with a large enough effect (not every such curve was filed as active); inconclusive = small, poorly fitted or top-dose-only effect, or another doubt; inactive = flat fitted curve, though single readings scatter.
What was measured:
[1] = AP1 Signaling Pathway (AID 357); details: ME-180 AP-1-bla reporter, EGF-induced, beta-lactamase ratio, 5 h; at 17.2 µM (top of the series) unless noted;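 also: ME-180 reporter cells stimulated with EGF at its EC50 level; % is scaled to controls: 0 for no effect and ±100 for the full control effect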
Method in brief: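 Read-out was the 460nm/530nm emission ratio (excitation 405nm) after CCF4 loading for 2.5 hours at room temperature. Cells carried an AP-1-driven beta-lactamase reporter, were stimulated with EC50 EGF plus compound for 5 hours, and AC50 values came from titrations.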

[2] = Stat Signaling Pathway (AID 446); details: ME-180 SIE beta-lactamase reporter, IL-6 stimulated, 5 h; at 17.2 µM (top of the series) unless noted;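 also: ME-180 cervical cancer cells given 40 pM IL-6 alongside compound; SIE-controlled beta-lactamase reporter measured as 460/530 nm FRET emission ratio; % is scaled to controls: 0 for no effect and ±100 for the full control effect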
Method in brief: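 Compound effects on IL-6-induced STAT reporter activity were measured in ME-180 cells. After overnight culture, cells were co-treated with 40 pM IL-6 for 5 hrs before beta-lactamase substrate loading at room temperature.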

[3] = biological target: Glucocorticoid receptor (Homo sapiens) (UniProt P04150); assay: GR-GFP Redistribution (AID 450;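 active = compounds whose dose series gives a full or clear partial fitted curve of increased nuclear translocation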; also: potency is read from the fitted curve at half-maximal effect)
Chain of Glucocorticoid receptor (Homo sapiens) (P04150 whole entry, looked up, the tested form may be a part): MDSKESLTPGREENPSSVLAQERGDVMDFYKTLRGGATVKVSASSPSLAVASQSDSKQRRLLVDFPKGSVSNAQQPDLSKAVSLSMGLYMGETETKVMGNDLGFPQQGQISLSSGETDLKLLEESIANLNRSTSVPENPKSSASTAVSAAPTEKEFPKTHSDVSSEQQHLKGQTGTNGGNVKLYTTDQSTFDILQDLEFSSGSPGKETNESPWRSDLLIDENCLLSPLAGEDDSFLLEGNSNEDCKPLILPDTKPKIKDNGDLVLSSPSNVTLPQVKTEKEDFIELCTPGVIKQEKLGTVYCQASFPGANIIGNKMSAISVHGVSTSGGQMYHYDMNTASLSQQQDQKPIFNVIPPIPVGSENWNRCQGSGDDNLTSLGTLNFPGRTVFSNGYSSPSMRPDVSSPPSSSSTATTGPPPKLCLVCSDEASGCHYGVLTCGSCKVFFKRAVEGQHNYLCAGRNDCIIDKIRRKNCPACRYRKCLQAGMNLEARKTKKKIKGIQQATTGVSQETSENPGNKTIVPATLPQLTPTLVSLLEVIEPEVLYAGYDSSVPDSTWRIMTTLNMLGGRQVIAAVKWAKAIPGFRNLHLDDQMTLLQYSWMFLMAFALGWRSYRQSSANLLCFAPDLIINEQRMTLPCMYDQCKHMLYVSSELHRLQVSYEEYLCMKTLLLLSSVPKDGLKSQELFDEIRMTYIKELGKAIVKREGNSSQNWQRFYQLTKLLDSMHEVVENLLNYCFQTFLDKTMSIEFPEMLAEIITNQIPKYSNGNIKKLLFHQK

[4] = qHTS Assay for Identification of Small Molecule Agonists for Hypoxia Response Element Signaling Pathway (AID 914; active = well fitted activation curve with a large enough effect in the signal ratio, with a control signal flat, not every such curve was filed as active; the % refers to the signal ratio; also: potency is read from the fitted curve at half-maximal effect; as to activation: % of control where 0% means no effect); details: ME-180 (cervical carcinoma) HRE-bla reporter, beta-lactamase ratio, CoCl2, 17 h; activation: active compounds read high
Method in brief: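 HRE-bla ME-180 assay for agonist-like enhancement of an EC50 CoCl2 stimulus: 17 h at 37 degrees Celsius, CCF4 for 2.5 h, ratiometric 460/530 nm signal converted to %Activity and fitted to AC50.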

[5] = biological target: Tyrosyl-DNA phosphodiesterase 1 (Homo sapiens) (UniProt Q9NUW8); assay: Confirmation Assay for Inhibitors of Tyrosyl-DNA Phosphodiesterase (TDP1) (AID 489007; active = well fitted curve in the direction sought with a large enough effect; an effect the other way counts as inactive or inconclusive; also: potency is read from the fitted curve at half-maximal effect; nearly all actives have a fitted effect of over 40% in size); details: recombinant human TDP1 enzymatic activity, dose-response
Chain of Tyrosyl-DNA phosphodiesterase 1 (Homo sapiens) (Q9NUW8 whole entry, looked up): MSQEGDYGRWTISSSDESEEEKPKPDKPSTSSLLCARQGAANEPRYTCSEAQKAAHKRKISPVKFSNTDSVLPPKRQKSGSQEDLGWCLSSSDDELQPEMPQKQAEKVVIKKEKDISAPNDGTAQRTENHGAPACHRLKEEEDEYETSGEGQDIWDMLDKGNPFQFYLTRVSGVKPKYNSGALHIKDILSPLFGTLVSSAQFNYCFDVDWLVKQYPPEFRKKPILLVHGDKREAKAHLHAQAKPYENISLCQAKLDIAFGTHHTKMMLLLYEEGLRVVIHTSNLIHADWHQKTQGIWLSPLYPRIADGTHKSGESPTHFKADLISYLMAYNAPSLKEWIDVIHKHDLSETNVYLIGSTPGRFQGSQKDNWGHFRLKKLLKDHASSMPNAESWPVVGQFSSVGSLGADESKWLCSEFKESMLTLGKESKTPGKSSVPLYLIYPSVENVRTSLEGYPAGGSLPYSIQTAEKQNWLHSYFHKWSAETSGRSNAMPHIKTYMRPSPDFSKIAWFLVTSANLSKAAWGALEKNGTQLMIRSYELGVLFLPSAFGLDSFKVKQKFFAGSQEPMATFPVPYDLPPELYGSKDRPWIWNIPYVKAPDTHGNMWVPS
Method in brief: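 Loss of AlphaScreen signal reports Tdp1 cleavage of a dual-labelled DNA substrate. Conditions: 1 nM E. coli-derived enzyme, 15 nM substrate, 15 min compound preincubation, 5 min reaction, 10 min bead incubation, all at room temperature.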

[6] = biological target: Tumor susceptibility gene 101 protein (Homo sapiens) (UniProt Q99816); assay: qHTS Assay for Iinhibitors of HIV-1 Budding by Blocking the Interaction of PTAP/TSG101: Hit Validation (AID 651600; active = well fitted curve in the direction sought with a large enough effect; an effect the other way counts as inactive or inconclusive; also: potency is read from the fitted curve at half-maximal effect; nearly all actives have a fitted effect of over 70% in size)
Chain of Tumor susceptibility gene 101 protein (Homo sapiens) (Q99816 whole entry, looked up, the tested form may be a part): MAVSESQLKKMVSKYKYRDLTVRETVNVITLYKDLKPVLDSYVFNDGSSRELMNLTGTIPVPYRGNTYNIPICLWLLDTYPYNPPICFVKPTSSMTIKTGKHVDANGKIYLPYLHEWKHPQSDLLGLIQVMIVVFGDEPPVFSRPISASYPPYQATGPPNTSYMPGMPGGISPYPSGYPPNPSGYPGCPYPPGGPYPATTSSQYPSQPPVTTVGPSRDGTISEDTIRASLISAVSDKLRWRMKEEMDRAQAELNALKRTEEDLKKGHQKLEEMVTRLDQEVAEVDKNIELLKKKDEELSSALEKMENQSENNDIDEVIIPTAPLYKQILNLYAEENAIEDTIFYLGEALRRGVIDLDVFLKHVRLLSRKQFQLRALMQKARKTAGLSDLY
Method in brief: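 FITC-PTAP peptide (50 nM final) binding to Tsg101 binding domain (10 uM final) was measured by polarization after 20 min at r.t. with compounds, in 10 mM HEPES pH 7.5 buffer with 0.15 M NaCl and 0.01% Tween 20.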

[7] = biological target: Glucocorticoid receptor (Homo sapiens) (UniProt P04150); assay: GR-EFC Redistribution (AID 451; calls by dose curve; also: potency is read from the fitted curve at half-maximal effect); details: CHO-K1 GR-EFC translocation, beta-gal luminescence, 2 h
Method in brief: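 CHO-K1 cells stably expressing nuclear-localized β-gal enzyme acceptor and GR fused C-terminally to the enzyme donor fragment; ligand-driven nuclear translocation restores β-gal by complementation. Compounds titrated up to 46 uM final, 2 h at 37 °C; luminescence read.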

[8] = biological target: Cytochrome P450 2D6 (Homo sapiens) (UniProt P10635); assay: qHTS Assay for Inhibitors and Substrates of Cytochrome P450 2D6 (AID 891; active = well fitted curve in the direction sought with a large enough effect; an effect the other way counts as inactive or inconclusive;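 also: luciferin methyl ether substrate demethylated by CYP2D6 with NADPH regeneration; % is scaled to controls: 0 for no effect and ±100 for the full control effect; nearly all actives have a fitted effect of over 60% in size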)
Chain of Cytochrome P450 2D6 (Homo sapiens) (P10635 whole entry, looked up): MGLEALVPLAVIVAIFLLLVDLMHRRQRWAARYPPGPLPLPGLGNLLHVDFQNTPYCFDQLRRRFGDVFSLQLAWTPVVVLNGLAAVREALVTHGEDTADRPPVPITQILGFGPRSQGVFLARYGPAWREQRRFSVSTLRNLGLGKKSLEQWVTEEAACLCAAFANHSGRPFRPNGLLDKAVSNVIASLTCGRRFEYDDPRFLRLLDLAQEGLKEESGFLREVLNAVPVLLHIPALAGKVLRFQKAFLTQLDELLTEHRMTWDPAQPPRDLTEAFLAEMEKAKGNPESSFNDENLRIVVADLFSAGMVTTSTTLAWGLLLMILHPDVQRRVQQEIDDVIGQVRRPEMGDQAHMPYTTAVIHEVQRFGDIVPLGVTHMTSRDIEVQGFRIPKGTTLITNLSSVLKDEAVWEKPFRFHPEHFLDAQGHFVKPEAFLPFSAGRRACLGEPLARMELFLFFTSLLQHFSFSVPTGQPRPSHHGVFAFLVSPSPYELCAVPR
Method in brief: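 Luminescent read-out of luciferin formed by 5 nM human CYP2D6 demethylating 30 uM Luciferin-ME EGE (Km level) over 60 min at room temperature after NADPH regeneration addition. Data normalized to full inhibition by 1.43 uM quinidine.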

[9] = biological target: Cytochrome P450 2C19 (Homo sapiens) (UniProt P33261); assay: qHTS Assay for Inhibitors and Substrates of Cytochrome P450 2C19 (AID 899; active = well fitted curve in the direction sought with a large enough effect; an effect the other way counts as inactive or inconclusive; also: potency is read from the fitted curve at half-maximal effect; nearly all actives have a fitted effect of over 60% in size)
Chain of Cytochrome P450 2C19 (Homo sapiens) (P33261 whole entry, looked up): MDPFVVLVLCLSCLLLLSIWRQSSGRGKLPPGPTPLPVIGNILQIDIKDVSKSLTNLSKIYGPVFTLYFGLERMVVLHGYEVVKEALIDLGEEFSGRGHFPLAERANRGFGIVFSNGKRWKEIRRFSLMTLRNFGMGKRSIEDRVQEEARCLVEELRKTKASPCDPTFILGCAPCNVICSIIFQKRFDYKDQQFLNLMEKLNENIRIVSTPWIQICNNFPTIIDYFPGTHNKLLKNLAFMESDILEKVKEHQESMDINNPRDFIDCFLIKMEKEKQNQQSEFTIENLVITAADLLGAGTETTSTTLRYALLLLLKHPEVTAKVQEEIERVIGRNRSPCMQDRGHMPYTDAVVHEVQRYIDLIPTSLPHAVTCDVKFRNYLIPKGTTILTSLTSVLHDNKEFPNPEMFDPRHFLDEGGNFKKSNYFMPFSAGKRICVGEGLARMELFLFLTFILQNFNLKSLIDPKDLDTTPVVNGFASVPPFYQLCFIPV
Method in brief: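 In 50mM KPO4, the reaction held 5nM enzyme and KM-level (10uM) Luciferin-H EGE; it ran 60 min at 37C after NADPH regeneration and a 10 min compound preincubation. Luminescence values were scaled to 57uM ketoconazole as complete inhibition.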

[10] = qHTS for Inhibitors of the vitamin D receptor (VDR): Hit Validation using a Texas Red Assay (AID 602201; active = well fitted curve in the direction sought with a large enough effect; an effect the other way counts as inactive or inconclusive; also: potency is read from the fitted curve at half-maximal effect); details: VDR coregulator binding, Texas Red fluorescence polarization; agonist-bound VDR ligand-binding domain
Method in brief: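 Fluorescence polarization (Ex 595/Em 615 nm) of Texas Red (7 nM) with 1.5 uM VDR-LBD and LG19078 (final concentrations). Compounds were incubated for 2 hours at room temperature.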

CCC(=O)Nc1c(C#N)c2nc3ccccc3nc2n1C1CCCCC1
activity change, negative = inhibition [1]: -0.0903% | activity, negative = inhibition [2]: 20.4% | Potency [3]: > 20.6 µM | Potency [4]: 10 µM (active)

O=C1c2ccccc2-c2onc3ccc(NCc4ccco4)c1c23
activity change, negative = inhibition [1]: -13% | activity, negative = inhibition [2]: -1.03% | Potency [3]: > 20.6 µM | Potency [5]: 7.08 µM (active) | Potency [6]: 1.63 µM (active)

Cc1cc(C(F)(F)F)c(C#N)c(SCC(=O)NC2CC2)n1
activity change, negative = inhibition [1]: 19.7% | activity, negative = inhibition [2]: 1.05% | Potency [3]: > 20.6 µM | activation [4]: 16.3%

Clc1ccc([C@@H](c2ccccc2Cl)C(Cl)Cl)cc1
activity change, negative = inhibition [1]: -7.25% [at 38 µM] | activity, negative = inhibition [2]: 2.17% [at 38 µM] | Potency [3]: > 46 µM | Potency [7]: > 46 µM | Potency [8]: inactive | Potency [9]: 0.631 µM (active)

CCCN(CCC)c1nc2ccccc2nc1C(C#N)C(=O)OC(C)COC (configuration not stated)
activity change, negative = inhibition [1]: -15.4% | activity, negative = inhibition [2]: -20.4% | Potency [3]: > 20.6 µM | activation [4]: -6.34%

O=C(CCN1CCc2ccccc2CC1)c1ccc2c(c1)OCCO2
activity change, negative = inhibition [1]: -22% | activity, negative = inhibition [2]: 12.8% | Potency [3]: > 20.6 µM | Potency [10]: 10 µM (active)

O=C(c1ccc(=O)oc1)N1CCOCC1
activity change, negative = inhibition [1]: 17.3% | activity, negative = inhibition [2]: -0.795% | Potency [3]: > 20.6 µM | activation [4]: 5.28%

CCOCCSc1nc2c(c(=O)[nH]c(=O)n2C)n1CCCc1ccccc1
activity change, negative = inhibition [1]: 3.98% | activity, negative = inhibition [2]: -3.21% | Potency [3]: > 20.6 µM | activation [4]: 6%

Cc1nc(Sc2cccn2C)c(C(F)(F)F)c(=O)[nH]1
activity change, negative = inhibition [1]: -5.32% | activity, negative = inhibition [2]: -1.21% | Potency [3]: > 20.6 µM | activation [4]: 6.77%

CCOC(=O)c1sc2c(c1C)c(=O)c(C(=O)OCC)cn2CC
activity change, negative = inhibition [1]: -9.16% | activity, negative = inhibition [2]: 6.04% | Potency [3]: > 20.6 µM | activation [4]: 16.2%

c1ccc2c(c1)NC(c1ccncc1)n1c-2nc2ccccc21 (configuration not stated)
activity change, negative = inhibition [1]: -17.1% | activity, negative = inhibition [2]: -7.32% | Potency [3]: > 20.6 µM | activation [4]: 15.3%

Source: PubChem BioAssay (NCATS)
